# Screen size: about 310,000 compounds; about 14,000 (4.5%) showed an effect of 50% or more. The effect is printed as a negative number. The list comes from a sample in which strong results are over-represented; it also holds similar structures and randomly drawn compounds.
# Biological target: human ether-à-go-go-related gene (hERG) potassium channel (human, UniProt Q12809)
# Assay: primary screen, population patch clamp on CHO cells stably expressing hERG; higher = less effect of the substance
# 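Note: peak tail current of the secondary pulse compared with the same well before compound.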
# Chain of human ether-à-go-go-related gene (hERG) potassium channel (Q12809 whole entry, looked up): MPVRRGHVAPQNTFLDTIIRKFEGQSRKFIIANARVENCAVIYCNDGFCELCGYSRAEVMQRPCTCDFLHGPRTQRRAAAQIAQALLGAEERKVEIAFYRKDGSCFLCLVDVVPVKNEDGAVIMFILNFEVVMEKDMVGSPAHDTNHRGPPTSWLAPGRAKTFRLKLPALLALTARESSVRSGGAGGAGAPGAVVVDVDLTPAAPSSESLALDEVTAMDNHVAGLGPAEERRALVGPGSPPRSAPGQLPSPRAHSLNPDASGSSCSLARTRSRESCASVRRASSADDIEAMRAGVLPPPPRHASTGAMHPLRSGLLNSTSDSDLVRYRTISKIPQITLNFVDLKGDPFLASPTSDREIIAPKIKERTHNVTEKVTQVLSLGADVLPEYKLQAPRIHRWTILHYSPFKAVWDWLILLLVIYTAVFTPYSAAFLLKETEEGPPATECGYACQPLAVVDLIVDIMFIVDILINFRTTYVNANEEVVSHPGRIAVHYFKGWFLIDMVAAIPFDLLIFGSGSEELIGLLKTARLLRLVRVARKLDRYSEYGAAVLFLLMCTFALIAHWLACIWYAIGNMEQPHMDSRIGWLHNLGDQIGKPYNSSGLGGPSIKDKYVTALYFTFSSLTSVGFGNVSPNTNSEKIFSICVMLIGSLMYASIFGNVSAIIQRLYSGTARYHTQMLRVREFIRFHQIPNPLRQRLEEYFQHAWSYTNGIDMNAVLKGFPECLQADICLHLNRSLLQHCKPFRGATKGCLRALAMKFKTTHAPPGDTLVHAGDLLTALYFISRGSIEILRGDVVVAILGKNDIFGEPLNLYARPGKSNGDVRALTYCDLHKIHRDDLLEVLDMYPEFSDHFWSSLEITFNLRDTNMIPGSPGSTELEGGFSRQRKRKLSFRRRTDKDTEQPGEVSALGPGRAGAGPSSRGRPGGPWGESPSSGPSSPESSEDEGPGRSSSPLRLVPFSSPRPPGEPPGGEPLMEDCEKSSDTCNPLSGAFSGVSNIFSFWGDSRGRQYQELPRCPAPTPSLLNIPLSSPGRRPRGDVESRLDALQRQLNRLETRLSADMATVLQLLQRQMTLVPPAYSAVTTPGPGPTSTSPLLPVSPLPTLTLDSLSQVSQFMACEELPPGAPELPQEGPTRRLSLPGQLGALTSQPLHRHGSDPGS
row,SMILES,"hERG current change (%, negative = inhibition) at 10uM [%]"
1,CCc1cccc2c(C(=O)CN3C(=O)NC4(CCc5ccccc54)C3=O)c[nH]c12 (stereo not drawn),10.4
2,O=c1[nH]c2cc3c(cc2cc1C(c1nnnn1Cc1ccccc1)N1CCN2CCCC2C1)OCCO3 (stereo not drawn),-0.778
3,COc1ccccc1C(=O)NNC1=NS(=O)(=O)c2ccccc21,20.3
4,C=CCn1c(O)c(C(C)=NCc2cc(OC)cc(OC)c2)c(=O)[nH]c1=O,-37
5,CCOC(=O)c1c(CN2CCCCC2)n(C)c2cc(Br)c(O)c(CN(C)C)c12,-19
6,NNC(=O)c1ccc(Cl)cc1,2.74
7,CN1CCc2cc3c(cc2[C@H]1[C@@H]1OC(=O)c2c1ccc1c2OCO1)OCO3,7.02
8,O=C(C1=C[C@H](c2coc3ccccc3c2=O)C[C@H](OCc2ccc(CO)cc2)O1)N1CCOCC1,-49.7
9,CCC1CCCCN1CCCNC(=O)CC1Oc2ccc(C)cc2NC1=O (stereo not drawn),-7.95
10,CCCNC(=O)N1CCC(c2nc3ccccc3s2)CC1,-16.8
11,COc1ccc(/C=C(\C#N)C(=O)OCC(=O)Nc2ccc(C(C)(C)C)cc2)cc1,0.425
12,COc1ccc(/C=C/CN2CCC(Oc3ccc(C(=O)N4CCCCC4)cc3)CC2)cc1,-53.6
13,Cc1ccc(-c2ccc(=O)n(Cc3c(F)cccc3Cl)n2)cc1,9.18
14,Cc1cc(C)c(S(=O)(=O)N2CCCC(C(=O)NCc3cccnc3)C2)c(C)c1 (stereo not drawn),-27
15,CCOC(=O)N1CCN(C(=O)CSCC(=O)Nc2nc(-c3ccccc3)cs2)CC1,-50.5
16,CCOC(=O)N1CCC(NC(=O)CC(NS(=O)(=O)c2ccc(Cl)cc2)c2ccco2)CC1 (stereo not drawn),-53
17,Cc1cccc(OCC(=O)NNC(=O)C2CCN(c3ncnc4sc(C)c(C)c34)CC2)c1,-48.2
18,O=[N+]([O-])/C(C(Cl)=C(Cl)Cl)=C(/Sc1ccccc1)N1CCCCC1,4.71
19,COc1ccc(OCCN2CCN(C(=O)c3ccc(OC(F)F)c(OC)c3)CC2)cc1,-72.6
20,Cc1cc(Cl)c(OCCCn2cncn2)c(Br)c1,-14.1
21,COc1ccccc1NC(=O)CSc1nc2ccccc2c(=O)n1CC1CCCO1 (stereo not drawn),2.49
22,CCN1C(=O)c2ccccc2S(=O)(=O)c2ccc(C(=O)NCCCN(CC(C)C)CC(C)C)cc21,-12.7
23,COc1ccc(CNC(=O)C(C)N2CCN(c3ccc(C(C)=O)cc3)CC2)cc1 (stereo not drawn),-55.1
24,O=C(O)c1ccc(CSc2nnc(-c3cccnc3)n2-c2ccc(Br)cc2)cc1,15.1
25,COc1ccc(C(=O)N2CCN(C(=O)Cc3ccccc3)CC2)cc1.O=C(O)C(=O)O,0.269
26,O=C(N/C(=C/c1ccccc1)C(=O)N1CCCCCC1)c1ccccc1,-12.4
27,CNC(=O)c1cc(OCC(F)(F)F)ccc1OCC(F)(F)F,-4.26

row,SMILES,"hERG current change (%, negative = inhibition) at 10uM [%]"
1,Cc1ccc(CN2CCN(CC(=O)NC(C)CCc3ccccc3)C2=O)cc1 (stereo not drawn),-20.6
2,Cc1cc(C)n(-c2ccc(C(=O)N3CCc4ccccc43)cc2)n1,-3.89
3,O=C1Nc2ccc(Br)cc2C1(O)c1ccc(F)cc1 (stereo not drawn),7
4,O=c1c2ccccc2[nH]c(=S)n1-c1ccc2c(c1)OCO2,13.1
5,CCCC(=O)Nc1c2c(nc3ccccc13)N(c1ccccc1)CC2,-1.55
6,O=C(COc1ccc(Br)cc1)N1CCN(C2CCCC2)CC1,-63.6
7,CC1CCCCN1C(=O)c1ccc(COc2ccc([N+](=O)[O-])cc2)o1 (stereo not drawn),-69.9
8,Nc1nc(Nc2ccccc2)nc(NC2CCCCC2)c1[N+](=O)[O-],18.9
9,COc1cc(/C=N/NC(=O)NC23CC4CC(CC(C4)C2)C3)ccc1O,-34.3
10,COC(=O)c1c(NC(=O)C2CCC2)sc(C(=O)N(C)C)c1C,4
11,CCOC(=O)c1c(S(=O)(=O)NCC(=O)Nc2ccc(F)cc2)c(C)n(C)c1C,14.5
12,COc1ccc2c(c1)c(C(=O)OCCN(C)C)c(C)n2C.Cl,-1.4
13,COc1ccc(-n2c(NN)nc3sc4c(c3c2=O)CCCC4)cc1,-47.4
14,Cc1ccc(OCC(=O)NCCN2CCN(C(=O)COc3ccc(C)cc3)CC2)cc1,-65.9
15,O=[N+]([O-])c1cc(S(=O)(=O)C(F)(F)F)ccc1NCC1CCCO1 (stereo not drawn),16.5
16,COc1cccc(OC)c1OCCN1CCN(C(c2ccccc2)c2ccccc2)CC1,-72.7
17,COc1ccc(N2CCN(C(=O)CC34CC5CC(CC(C5)C3)C4)CC2)c([N+](=O)[O-])c1,0.229
18,COCCNS(=O)(=O)c1ccc(SC)cc1,10.2
19,Cc1ccc(C(=O)N2CCN(c3nc4ccccc4n3C)CC2)cc1,-70.3
20,Cc1cc(S(=O)(=O)N2CCCC2)ccc1OCC(=O)NCc1ccccn1,4.98
21,COc1ccccc1CNC(=O)[C@H](Cc1c[nH]c2ccccc12)NC(=O)[C@@H]1Cc2ccccc2CN1,-16.5
22,CC(=O)Nc1ccc(OCC(O)CN2CCCCC2C)cc1.Cl (stereo not drawn),3.85
23,Cc1ccc(C(=O)Nc2ccccn2)cc1S(=O)(=O)N1CCOCC1,-5.72
24,CS(=O)(=O)c1nc(-c2ccccc2)cc(-c2ccccc2)c1C#N,8.33
25,COc1cc2c(cc1OC)CN(C(C)C(=O)N1CCc3ccccc31)CC2 (stereo not drawn),-14
26,Nc1nnc(SCC(=O)Nc2cccc(S(=O)(=O)N3CCOCC3)c2)s1,24.1
27,CCOC(=O)N1CCC2(CC1)C(C#N)=C(N)OC1=C2C(=O)CCC1,-0.515

# From PMC4336329 (PLoS ONE, 2015)
